Values joined by “and” are separate entries in the source; they are usually repeats but may differ in a detail not shown here. Equal entries are not always repeated. Hit rate of the full screen: of about 5,500 compounds, about 2,000 (36%) were called active. Inconclusive results (about 18%) are left out. No stated cut-off is given here; in the data, active means normalized growth mostly below about 0.91 (no sharp cut-off); inconclusive means no clear call, values can overlap the other calls; inactive means mostly above about 0.92. The list shows a part of the results.
Assay: chemical genetic growth profiling, strain panel (AID 1159580);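 further: tested at 20 µM; growth read once vehicle control cultures reached saturation at 30 °C; 1 = growth at the plate median or of vehicle wells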
Conditions: S. cerevisiae deletion strains, growth OD

Measured: normalized growth

COc1ccc(-c2coc3cc(O)ccc3c2=O)cc1
active: locus YBR021W, strain FUR4, stronger effect = lower value 0.751 | locus YDL192W, strain arf1, stronger effect = lower value 0.912 | locus YDR318W, strain mcm21, stronger effect = lower value 0.896 | locus YDR392W, strain spt3, stronger effect = lower value 0.726 | locus YDR502C, strain sam2, stronger effect = lower value 0.878 | locus YGL078C, strain dbp3, stronger effect = lower value 0.91 | locus YGL086W, strain mad1, stronger effect = lower value 0.884 | locus YGL248W, strain PDE1, stronger effect = lower value 0.853 | locus YGR135W, strain pre9, stronger effect = lower value 0.821 | locus YGR252W, strain gcn5, stronger effect = lower value 0.698 | locus YHR200W, strain rpn10, stronger effect = lower value 0.904 | locus YKR001C, strain vps1, stronger effect = lower value 0.837 | locus YLR330W, strain CHS5, stronger effect = lower value 0.896 | locus YLR418C, strain cdc73, stronger effect = lower value 0.74 | locus YNL233W, strain BNI4, stronger effect = lower value 0.827 | locus YNL307C, strain MCK1, stronger effect = lower value 0.847 | locus YPR163C, strain tif3, stronger effect = lower value 0.794
inactive: locus YAL021C, strain ccr4, stronger effect = lower value 1 | locus YAL026C, strain drs2, stronger effect = lower value 0.943 | locus YAL030W, strain snc1, stronger effect = lower value 0.986 | locus YBL061C, strain skt5, stronger effect = lower value 0.983 | locus YBR009C, strain hhf1, stronger effect = lower value 0.953 | locus YBR023C, strain chs3, stronger effect = lower value 0.98 | locus YBR171W, strain sec66, stronger effect = lower value 0.973 | locus YBR229C, strain ROT2, stronger effect = lower value 0.967 | locus YBR231C, strain swc5, stronger effect = lower value 0.964 | locus YBR279W, strain paf1, stronger effect = lower value 0.993 | locus YCL011C, strain gbp2, stronger effect = lower value 0.965 | locus YCL016C, strain dcc1, stronger effect = lower value 0.974 | locus YCL029C, strain bik1, stronger effect = lower value 0.949 | locus YCL061C, strain MRC1, stronger effect = lower value 0.959 | locus YCL069W, strain vba3, stronger effect = lower value 0.98 | locus YCR088W, strain abp1, stronger effect = lower value 0.982 | locus YDL005C, strain med2, stronger effect = lower value 0.982 | locus YDL035C, strain GPR1, stronger effect = lower value 0.933 | locus YDL040C, strain nat1, stronger effect = lower value 0.985 | locus YDL074C, strain BRE1, stronger effect = lower value 0.839 | locus YDL101C, strain DUN1, stronger effect = lower value 0.916 | locus YDL185W, strain tfp1, stronger effect = lower value 0.964 | locus YDR001C, strain nth1, stronger effect = lower value 0.978 | locus YDR069C, strain doa4, stronger effect = lower value 1.01 | locus YDR101C, strain arx1, stronger effect = lower value 0.941 | locus YDR137W, strain rgp1, stronger effect = lower value 0.906 | locus YDR159W, strain sac3, stronger effect = lower value 0.955 | locus YDR162C, strain NBP2, stronger effect = lower value 0.894 | locus YDR195W, strain ref2 1.13 | locus YDR297W, strain sur2, stronger effect = lower value 0.978 | locus YDR334W, strain swr1, stronger effect = lower value 0.989 | locus YDR335W, strain msn5, stronger effect = lower value 0.99 | locus YDR388W, stronger effect = lower value 0.964 | locus YEL003W, strain gim4, stronger effect = lower value 0.977 | locus YEL037C, strain rad23, stronger effect = lower value 0.983 | locus YEL061C, strain CIN8 (second series), stronger effect = lower value 0.986 | locus YER015W, strain faa2, stronger effect = lower value 0.989 | locus YER016W, strain bim1, stronger effect = lower value 0.979 | locus YER110C, stronger effect = lower value 0.974 | locus YER111C, strain swi4, stronger effect = lower value 0.992 | locus YER155C, strain BEM2 (second series), stronger effect = lower value 0.907 | locus YER155C, strain BEM2, stronger effect = lower value 0.962 | locus YER167W, strain BCK2, stronger effect = lower value 0.973 | locus YFR010W, strain ubp6, stronger effect = lower value 0.984 | locus YGL167C, strain pmr1, stronger effect = lower value 0.997 | locus YGL173C, strain kem1, stronger effect = lower value 0.979 | locus YGL227W, strain vid30, stronger effect = lower value 0.981 | locus YGL240W, strain doc1, stronger effect = lower value 0.916 | locus YGL253W, strain hxk2, stronger effect = lower value 0.932 | locus YHR013C, strain ard1, stronger effect = lower value 0.977 | locus YHR027C, strain rpn1, stronger effect = lower value 0.995 | locus YHR030C, strain SLT2, stronger effect = lower value 0.975 and 0.906 | locus YHR079C, strain IRE1 (second series), stronger effect = lower value 0.969 | locus YHR079C, strain IRE1, stronger effect = lower value 0.936 | locus YHR094C, strain hxt1, stronger effect = lower value 0.96 | locus YHR129C, strain ARP1, stronger effect = lower value 0.929 | locus YHR142W, strain chs7, stronger effect = lower value 0.893 | locus YIL066C, strain RNR3, stronger effect = lower value 0.957 | locus YIL073C, strain SPO22, stronger effect = lower value 0.886 | locus YIL125W, strain kgd1, stronger effect = lower value 0.966 | locus YIR030C, strain dcg1, stronger effect = lower value 0.961 | locus YJL092W, strain hpr5, stronger effect = lower value 0.974 | locus YJL095W, strain BCK1 (second series), stronger effect = lower value 0.987 | locus YJL095W, strain BCK1, stronger effect = lower value 0.81 and 0.908 | locus YJL115W, strain asf1, stronger effect = lower value 0.998 | locus YJL129C, strain trk1, stronger effect = lower value 0.954 | locus YJL134W, strain LCB3, stronger effect = lower value 0.98 | locus YJL154C, strain vps35, stronger effect = lower value 0.982 | locus YJL164C, strain tpk1, stronger effect = lower value 0.943 | locus YJL166W, strain qcr8, stronger effect = lower value 0.951 | locus YJL168C, strain set2, stronger effect = lower value 0.977 | locus YJL187C, strain SWE1 (second series), stronger effect = lower value 0.879 | locus YJL187C, strain SWE1, stronger effect = lower value 0.984 | locus YJR066W, strain TOR1, stronger effect = lower value 0.836 | locus YKL009W, strain mrt4, stronger effect = lower value 0.914 | locus YKL068W, stronger effect = lower value 0.965 | locus YKL085W, strain MDH1 (second series), stronger effect = lower value 0.968 | locus YKL085W, strain MDH1, stronger effect = lower value 0.968 | locus YKL160W, strain elf1, stronger effect = lower value 0.942 | locus YKR026C, strain gcn3, stronger effect = lower value 0.981 | locus YKR091W, strain srl3, stronger effect = lower value 0.984 | locus YLL001W, strain dnm1, stronger effect = lower value 0.954 | locus YLL026W, stronger effect = lower value 0.977 | locus YLL041C, strain sdh2, stronger effect = lower value 0.983 | locus YLR027C, strain aat2, stronger effect = lower value 0.965 | locus YLR039C, strain RIC1, stronger effect = lower value 0.784 | locus YLR058C, strain SHM2, stronger effect = lower value 0.906 | locus YLR102C, strain apc9, stronger effect = lower value 0.975 | locus YLR113W, strain HOG1, stronger effect = lower value 0.992 | locus YLR221C, strain rsa3, stronger effect = lower value 0.929 | locus YLR258W, strain gsy2, stronger effect = lower value 0.99 | locus YLR262C, strain YPT6 (second series), stronger effect = lower value 0.881 | locus YLR268W, strain sec22, stronger effect = lower value 0.9 | locus YLR320W, strain mms22, stronger effect = lower value 0.919 | locus YLR342W, strain FKS1 (second series), stronger effect = lower value 0.876 | locus YLR342W, strain FKS1, stronger effect = lower value 0.975 | locus YLR357W, strain rsc2, stronger effect = lower value 0.95 | locus YLR371W, strain rom2, stronger effect = lower value 0.993 | locus YLR384C, strain iki3, stronger effect = lower value 0.989 | locus YML016C, strain PPZ1, stronger effect = lower value 0.959 | locus YML032C, strain rad52, stronger effect = lower value 0.933 | locus YML120C, strain ndi1, stronger effect = lower value 0.955 | locus YML124C, strain tub3, stronger effect = lower value 0.974 | locus YMR058W, strain fet3, stronger effect = lower value 0.952 | locus YMR078C, strain ctf18, stronger effect = lower value 0.961 | locus YMR125W, strain sto1, stronger effect = lower value 0.98 | locus YMR129W, stronger effect = lower value 0.981 | locus YMR205C, strain PFK2, stronger effect = lower value 0.972 | locus YMR223W, strain ubp8, stronger effect = lower value 0.913 | locus YMR231W, strain pep5, stronger effect = lower value 1 | locus YMR307W, strain GAS1, stronger effect = lower value 0.706 | locus YNL067W, strain RPL9B, stronger effect = lower value 0.87 | locus YNL071W, strain lat1, stronger effect = lower value 0.924 | locus YNL183C, strain NPR1, stronger effect = lower value 0.872 | locus YNL209W, strain ssb2, stronger effect = lower value 0.987 | locus YNL248C, strain rpa49, stronger effect = lower value 0.94 | locus YNL250W, strain rad50, stronger effect = lower value 0.944 | locus YNL271C, strain bni1, stronger effect = lower value 0.941 | locus YNL298W, strain CLA4, stronger effect = lower value 0.928 | locus YNL322C, strain KRE1 (second series), stronger effect = lower value 0.979 | locus YNR049C, strain mso1, stronger effect = lower value 0.986 | locus YNR052C, strain pop2, stronger effect = lower value 0.927 | locus YOL012C, strain htz1 0.948 | locus YOL147C, strain pex11, stronger effect = lower value 0.934 | locus YOR001W, strain rrp6, stronger effect = lower value 0.952 | locus YOR061W, strain CKA2, stronger effect = lower value 0.985 | locus YOR069W, strain VPS5, stronger effect = lower value 0.927 | locus YOR070C, strain gyp1, stronger effect = lower value 0.975 | locus YOR080W, strain dia2, stronger effect = lower value 0.993 | locus YOR083W, strain WHI5, stronger effect = lower value 0.91 | locus YOR106W, strain vam3, stronger effect = lower value 0.915 | locus YOR136W, strain idh2, stronger effect = lower value 0.95 | locus YOR144C, strain elg1, stronger effect = lower value 0.968 | locus YOR184W, strain ser1, stronger effect = lower value 0.931 | locus YOR231W, strain MKK1, stronger effect = lower value 0.934 | locus YOR265W, strain rbl2, stronger effect = lower value 0.999 | locus YOR270C, strain vph1, stronger effect = lower value 0.807 | locus YOR290C, strain snf2, stronger effect = lower value 0.88 | locus YOR316C, strain cot1, stronger effect = lower value 0.96 | locus YPL051W, strain arl3, stronger effect = lower value 0.943 | locus YPL078C, strain atp4, stronger effect = lower value 0.905 | locus YPL106C, strain sse1, stronger effect = lower value 0.984 | locus YPL240C, strain hsp82, stronger effect = lower value 0.984 | locus YPL241C, strain CIN2, stronger effect = lower value 0.998 | locus YPL256C, strain CLN2, stronger effect = lower value 0.922 | locus YPR119W, strain clb2, stronger effect = lower value 0.973 | locus YPR141C, strain kar3, stronger effect = lower value 0.967 | locus YPR167C, strain met16, stronger effect = lower value 0.93 | strain wtn01, stronger effect = lower value 0.911
